From PubChem BioAssay (Tox21)
Inconclusive results are not listed. Calls of active or inactive are those of the source. Unless noted, calls follow the shape of the dose curve; as a rule, active = well fitted curve in the direction sought with a large enough effect in the repeat runs; inconclusive = weak or mixed curves; inactive = no such curve, though single readings can be large; an effect the other way counts as inactive or inconclusive.

What was measured:
[1] = A CellTox Green Cytotoxicity Assay to monitor cytotoxicity in HEK293 cells - 32 hour (AID 1224881); also: nearly all actives have a fitted effect of over 40% in size
How it was run: (§1)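 Cells (HEK293, 600/well) and dye reagent are dispensed together. After 5 h at 37 C, 23 nL compound is pinned in. Plates stay at 37 C for 40 h with fluorescence read at 0h, 8h, 16h, 24h, 32h and 40h.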

[2] = A CellTox Green Cytotoxicity Assay to monitor cytotoxicity in HepG2 cells - 0 hour (AID 1224882); also: nearly all actives have a fitted effect of over 35% in size
How it was run: (§2)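 Cells and non-lytic dye reagent are dispensed together (600 HepG2 cells/well) and incubated 5 h before DMSO compound transfer. Kinetic fluorescence is then recorded in the same wells during 40 h at 37 C.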

[3] = A CellTox Green Cytotoxicity Assay to monitor cytotoxicity in HepG2 cells - 32 hour (AID 1224883); also: nearly all actives have a fitted effect of over 50% in size
How it was run: as §2

[4] = A CellTox Green Cytotoxicity Assay to monitor cytotoxicity in HEK293 cells - 8 hour (AID 1224884); also: nearly all actives have a fitted effect of over 35% in size
How it was run: as §1

[5] = qHTS RealTime-Glo MT Cell Viability Assay in HEK293 cells - 24 hour (AID 1224886); also: top concentration of the series differs between compounds; nearly all actives have a fitted effect of over 50% in size
How it was run: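 Reads taken at 0, 8, 16, 24, 32 and 40 h from the same wells. HEK293 cells (600/well) carried RealTime-Glo reagents from seeding, with compound added after a 5 h settle at 37 C.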

[6] = qHTS RealTime-Glo MT Cell Viability Assay in HEK293 cells - 8 hour (AID 1224887); also: top concentration of the series differs between compounds; nearly all actives have a fitted effect of over 50% in size
How it was run: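 Real-time viability in HEK293: signal arises when living cells convert a prosubstrate for NanoLuc in the medium, so luminescence tracks viable cell number. Compound (23 nL, DMSO) added 5 h post-seeding; kinetic reads at 0–40 h, 37 C.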

[7] = qHTS RealTime-Glo MT Cell Viability Assay in HepG2 cells - 0 hour (AID 1224889); also: nearly all actives have a fitted effect of over 50% in size
How it was run: (§3)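 HepG2 suspension premixed with RealTime-Glo reagents is plated at 600 cells per well and left 5 h at 37 C/5% CO2. Compounds in DMSO then go in, and bioluminescence reflecting viable cell number is recorded over 40 h.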

[8] = A CellTox Green Cytotoxicity Assay to monitor cytotoxicity in HepG2 cells - 8 hour (AID 1224890); also: nearly all actives have a fitted effect of over 45% in size
How it was run: as §2

[9] = qHTS assay to identify small molecule antagonists of the estrogen receptor alpha (ER-alpha) signaling pathway using the BG1 cell line in the presence of 0.1 nM 17-beta-estradiol - cell viability counter screen (AID 1259241); also: nearly all actives have a fitted effect of over 40% in size
How it was run: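 Cells were plated and left 24 hr, compounds in DMSO were pinned in, 17beta-estradiol was added to 0.1 nM final, and after 22 hr CellTiter-Fluor reagent was added for 30 min before fluorescence was read.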

[10] = qHTS assay to identify small molecule antagonists of the androgen receptor (AR) signaling pathway using the MDA cell line in the presence of 0.5 nM R1881 - cell viability counter screen (AID 1259242); also: nearly all actives have a fitted effect of over 45% in size
How it was run: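 Steps: plate MDA-kb2 cells, rest 5 hr at 37C without CO2; pin in compounds in DMSO; add R1881 to 0.5 nM final; incubate 16 hr; add CellTiter-Fluor, 30 min; read fluorescence.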

[11] = biological target: Androgen receptor (Homo sapiens) (UniProt P10275); assay: qHTS assay to identify small molecule antagonists of the androgen receptor (AR) signaling pathway using the MDA cell line in the presence of 0.5 nM R1881 (AID 1259243); also: nearly all actives have a fitted effect of over 50% in size
How it was run: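 Stably transfected MDA-kb2 cells express luciferase from an MMTV promoter bearing both AR and GR response elements. Compounds plus 0.5 nM R1881 (final) were incubated 16 hr at 37C without CO2, then luminescence measured.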

[12] = biological target: Estrogen receptor (Homo sapiens) (UniProt P03372); assay: qHTS assay to identify small molecule antagonists of the estrogen receptor alpha (ER-alpha) signaling pathway using the BG1 cell line in the presence of 0.1 nM 17-beta-estradiol (AID 1259244); also: nearly all actives have a fitted effect of over 50% in size
How it was run: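 Antagonist mode: compounds in DMSO are pinned onto VM7Luc4E2 reporter cells, 0.1 nM final 17beta-estradiol is added, and after 22 h at 37C luciferase luminescence is measured with ONE-Glo.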

[13] = qHTS assay to identify small molecule HDAC inhibitors (AID 1259364);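 also: wild-type HCT-116 cells with endogenous class I/II HDAC activity; top concentration of the series differs between compounds; nearly all actives have a fitted effect of over 45% in size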
How it was run: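 Cells (HCT-116, wild type) are seeded at 1,500 per well, incubated overnight, treated with compound in DMSO for 2 hr, then developed with HDAC-Glo I/II reagent for 30 min at room temperature.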

[14] = qHTS assay to identify small molecule HDAC inhibitors - cell viability counter screen (AID 1259365)
How it was run: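 Counter screen in wild-type HCT-116 cells: compounds dissolved in DMSO are pin-transferred onto overnight-plated cells and left 2hr at 37C. ATP-based CellTiter-Glo luminescence then measures viable cells.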

[15] = qHTS assay to identify small molecule agonists of the sonic hedgehog signaling (Shh) pathway - cell viability counter screen (AID 1259366); also: nearly all actives have a fitted effect of over 50% in size
How it was run: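 Cells are plated at 2,000 per well and left 4hr at 37C, 5% CO2 before compound addition. After 23hr of treatment, CellTiter-Fluor reagent is added for 1hr at 37C and fluorescence is measured.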

[16] = qHTS assay to identify small molecule antagonists of the sonic hedgehog signaling (Shh) pathway - cell viability counter screen (AID 1259367); also: nearly all actives have a fitted effect of over 55% in size
How it was run: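 CellTiter-Fluor signal in conditioned medium-stimulated 3T3 Gli1-Luc cells, 23 hr compound exposure, 37C.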

[17] = qHTS assay to identify small molecule agonists of the sonic hedgehog signaling (Shh) pathway (AID 1259368; calls by dose curve;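 also: NIH/3T3-derived 3T3Gli1-Luc cells carrying a stable Gli1-driven firefly luciferase reporter; series mostly up to about 92 µM; nearly all actives have a fitted effect of over 15% in size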)
How it was run: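 Cells of a mouse NIH/3T3 clone stably expressing luciferase under the Gli1 transcriptional response element are exposed to test chemicals for 24 hr at 37 C. Pathway activation is detected as a rise in luminescence.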

[18] = qHTS RealTime-Glo MT Cell Viability Assay in HepG2 cells - 16 hour (AID 1224885); also: nearly all actives have a fitted effect of over 50% in size
How it was run: as §3

[19] = A CellTox Green Cytotoxicity Assay to monitor cytotoxicity in HEK293 cells - 16 hour (AID 1224888); also: nearly all actives have a fitted effect of over 35% in size
How it was run: as §1

[20] = qHTS assay to identify small molecule phospholipidosis (PLD) inducers (AID 1259344; active = well fitted curve in the direction sought with a large enough effect; an effect the other way counts as inactive or inconclusive)
How it was run: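 Accumulated phospholipid, stained red by LipidTOX during 24 h compound treatment of HepG2 cells at 37 C, is quantified from images as pit number and intensity, normalised per cell using Hoechst-stained nuclei.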

Measured: Potency

Estrogen receptor (Homo sapiens), sequence (P03372 whole entry, looked up): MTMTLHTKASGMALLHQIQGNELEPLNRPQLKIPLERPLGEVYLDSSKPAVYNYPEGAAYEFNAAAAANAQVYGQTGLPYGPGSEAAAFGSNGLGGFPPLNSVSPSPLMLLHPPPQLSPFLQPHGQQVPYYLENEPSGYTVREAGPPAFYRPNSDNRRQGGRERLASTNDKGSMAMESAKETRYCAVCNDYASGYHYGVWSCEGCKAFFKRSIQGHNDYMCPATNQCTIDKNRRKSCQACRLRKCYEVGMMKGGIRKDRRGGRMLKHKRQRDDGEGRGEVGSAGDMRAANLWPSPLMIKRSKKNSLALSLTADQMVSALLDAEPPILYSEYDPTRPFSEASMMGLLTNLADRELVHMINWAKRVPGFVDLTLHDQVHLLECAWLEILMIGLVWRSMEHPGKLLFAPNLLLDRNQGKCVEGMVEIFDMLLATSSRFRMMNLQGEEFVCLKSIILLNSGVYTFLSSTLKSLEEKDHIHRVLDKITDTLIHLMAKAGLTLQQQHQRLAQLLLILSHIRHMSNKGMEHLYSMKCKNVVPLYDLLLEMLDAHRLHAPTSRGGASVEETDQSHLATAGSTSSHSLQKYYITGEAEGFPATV
Androgen receptor (Homo sapiens), sequence (P10275 whole entry, looked up): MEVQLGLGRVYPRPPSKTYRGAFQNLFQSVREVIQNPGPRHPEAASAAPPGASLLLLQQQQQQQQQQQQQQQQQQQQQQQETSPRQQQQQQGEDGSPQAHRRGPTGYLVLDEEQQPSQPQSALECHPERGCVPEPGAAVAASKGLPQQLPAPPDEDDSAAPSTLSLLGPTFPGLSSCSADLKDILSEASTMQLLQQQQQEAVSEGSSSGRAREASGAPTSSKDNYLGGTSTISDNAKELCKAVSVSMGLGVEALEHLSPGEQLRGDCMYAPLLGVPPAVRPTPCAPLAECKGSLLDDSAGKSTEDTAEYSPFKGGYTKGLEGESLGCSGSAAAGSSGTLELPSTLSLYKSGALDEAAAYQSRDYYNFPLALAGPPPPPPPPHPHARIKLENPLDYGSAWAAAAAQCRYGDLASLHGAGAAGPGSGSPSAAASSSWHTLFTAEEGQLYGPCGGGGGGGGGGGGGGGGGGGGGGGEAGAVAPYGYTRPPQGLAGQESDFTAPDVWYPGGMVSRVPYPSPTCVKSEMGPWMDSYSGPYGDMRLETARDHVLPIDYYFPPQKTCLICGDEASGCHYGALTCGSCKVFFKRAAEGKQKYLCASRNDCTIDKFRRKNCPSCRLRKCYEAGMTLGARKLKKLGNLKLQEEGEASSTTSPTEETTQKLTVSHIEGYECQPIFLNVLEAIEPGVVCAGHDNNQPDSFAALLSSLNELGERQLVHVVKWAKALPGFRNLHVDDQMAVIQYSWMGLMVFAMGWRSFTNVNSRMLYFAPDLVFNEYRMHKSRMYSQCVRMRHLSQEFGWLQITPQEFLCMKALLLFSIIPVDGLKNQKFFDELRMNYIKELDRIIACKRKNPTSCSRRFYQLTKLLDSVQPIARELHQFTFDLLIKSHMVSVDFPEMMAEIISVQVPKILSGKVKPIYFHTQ

COP(N)(=S)Oc1ccccc1C(=O)OC(C)C (stereo not given)
inactive: [1] | [2] | [3] | [4] | [5] | [6] | [7] | [8] | [9] | [10] | [11] | [12] | [13] | [14] | [15] | [16] | [17]

CC1CCCCC1NC(=O)Nc1ccccc1 (stereo not given)
inactive: [1] | [2] | [3] | [18] | [5] | [7] | [8] | [9] | [10] | [14] | [15] | [17]

ClC(Cl)Br
inactive: [1] | [2] | [3] | [18] | [5] | [6] | [7] | [8] | [9] | [10] | [12] | [13] | [14] | [15] | [16] | [17]

CC(C)COP(=O)(OCC(C)C)OCC(C)C
inactive: [1] | [2] | [3] | [4] | [6] | [19] | [7] | [8] | [9] | [10] | [13] | [14] | [15] | [17]

CN1CCN(C(=O)O[C@H]2c3nccnc3C(=O)N2c2ccc(Cl)cn2)CC1
inactive: [1] | [2] | [3] | [18] | [5] | [6] | [7] | [8] | [9] | [10] | [20] | [13] | [14] | [15] | [16] | [17]

Cc1cc(C)nc(Nc2ccccc2)n1
inactive: [1] | [2] | [3] | [4] | [5] | [6] | [19] | [7] | [8] | [10] | [12] | [14] | [15] | [16] | [17]

Cc1cnc[nH]1
inactive: [1] | [2] | [3] | [18] | [5] | [6] | [19] | [7] | [8] | [9] | [10] | [11] | [13] | [14] | [15] | [16] | [17]

CCOC(=O)NC(=S)Nc1ccccc1NC(=S)NC(=O)OCC
inactive: [1] | [2] | [3] | [4] | [6] | [7] | [8] | [9] | [10] | [14] | [15] | [17]

N#CCNCC#N
inactive: [1] | [2] | [3] | [4] | [6] | [19] | [7] | [8] | [9] | [10] | [12] | [13] | [14] | [15] | [16] | [17]
